# Data taken from PubChem BioAssay (EPA / NIEHS).
# Results filed as inconclusive are left out. Activity calls are given as the source filed them. How the source made its calls, unless noted: active means hit-call score of the fitted dose curve at least 0.9, where 1 is the maximum; inconclusive means response in the unintended direction; inactive means score below 0.9.
# Assays:
# [1] = Tanguay_ZF_120hpf_TR_legacy: (Legacy) Oregon State University Tanguay Lab 120 Hour Post-fertilization zebrafish Assay for Touch Response (AID 2283667)
# How it was run: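 Tropical 5D wild-type zebrafish embryos statically exposed to 120 hpf at 28°C, sealed and dark-covered, 0.64% DMSO final; touch response scored as present/absent by brightfield microscopy at 120 hpf. Trimethyltin chloride 5 uM positive control; dead embryos not scored.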
# [2] = CCTE_Padilla_ZF_144hpf_TERATOSCORE: (Legacy) CCTE's 144 Hour Post-fertilization zebrafish Assay Teratoscore, Padilla Lab (AID 2283679; active means hit-call score of the fitted dose curve at least 0.9, where 1 is the maximum; inactive means score below 0.9;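 on AC50: zebrafish embryos with chorions exposed by immersion from 6-8 hpf to 5 dpf with daily renewal; teratogenicity score from eye scoring of death hatching and malformations at 144 hpf; higher score means more developmental defects relative to DMSO baseline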)
# How it was run: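 Larvae scored by eye at 144 hpf for death, hatching and malformations after a day in clean Hanks'. Before that, daily-renewed exposure at 80 uM (0.4% DMSO, 26C) from roughly 6-8 hpf through 5 dpf, 4 embryos per chemical.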
# [3] = read-out: Cytochrome P450 (CYP24A1_1), CYP24A1 (gene 1591); experiment: LTEA_HepaRG_CYP24A1_1: Life Technologies and Expression Analysis (LTEA) Assay for Cytochrome P450 (CYP24A1_1) using HepaRG (AID 2283671; active means hit-call score of the fitted dose curve at least 0.9, where 1 is the maximum; inactive means score below 0.9); settings: mRNA level, 48 h; actives raise or lower the signal
# How it was run: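 Differentiated human HepaRG cells in serum-free induction medium, exposed 48 h in duplicate to eight half-log concentrations from 100 uM top, 0.5% DMSO. Transcript measured by TaqMan qRT-PCR, normalised to ACTB, GAPDH, POLR2A; bidirectional fitting versus DMSO.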
smiles,measurement,setting,value
CN(C)CCO,outcome,[1],inactive
same,outcome,[2],inactive
C[C@]12CCC(=O)C=C1CC[C@@H]1[C@@H]2CC[C@@]2(C)[C@H]1CC[C@]2(C)O,outcome,[1],inactive
same,AC50,[2],24.4 µM (active)
C=CC(=O)NCNC(=O)C=C,outcome,[1],inactive
ClC1=C(Cl)[C@]2(Cl)[C@@H]3[C@H]4C[C@H]([C@@H]5O[C@H]45)[C@@H]3[C@@]1(Cl)C2(Cl)Cl,AC50,[1],81.5 µM (active)
same,AC50,[2],0.00973 µM (active)
CCOC(=O)C(O)(c1ccc(Cl)cc1)c1ccc(Cl)cc1,outcome,[1],inactive
same,AC50,[2],1.71 µM (active)
Cc1ccccc1O,outcome,[1],inactive
C1CC2OC2CC1C1CO1 (stereo not drawn),AC50,[2],77.8 µM (active)
Cc1cc(O)ccc1Cl,outcome,[1],inactive
same,AC50,[2],112 µM (active)
Clc1ccc(Cl)cc1,outcome,[1],inactive
same,outcome,[3],inactive
Cc1cc2c3c(c1)C(c1ccccc1)=N[C@@H](NC(=O)c1ccncc1)C(=O)N3CC2,outcome,[1],inactive
same,AC50,[2],54.4 µM (active)
O=NN(c1ccccc1)c1ccccc1,outcome,[1],inactive
same,AC50,[2],53.4 µM (active)
Oc1ccc(Cl)cc1Cl,outcome,[1],inactive
same,AC50,[2],56.6 µM (active)
Clc1ccc(C(c2ccccc2Cl)C(Cl)(Cl)Cl)cc1 (stereo not drawn),AC50,[2],16.1 µM (active)
ClC1=C(Cl)[C@]2(Cl)[C@@H]3[C@@H](Cl)[C@H]4O[C@H]4[C@@H]3C1(Cl)C2(Cl)Cl,outcome,[1],inactive
same,AC50,[2],0.547 µM (active)
Cc1cc(-c2ccc(N)c(C)c2)ccc1N,outcome,[1],inactive
ClC1=C(Cl)[C@]2(Cl)[C@@H]3[C@@H]4C[C@@H]([C@H]5O[C@@H]45)[C@@H]3[C@@]1(Cl)C2(Cl)Cl,outcome,[1],inactive
same,AC50,[2],0.345 µM (active)
CCCN(CCC)N=O,outcome,[1],inactive
same,outcome,[2],inactive
Cc1cccc([N+](=O)[O-])c1,outcome,[1],inactive
O=C(NC(=O)c1cc(F)c(F)cc1Cl)Nc1cc(F)ccc1N1CCC(C(=O)O)CC1,outcome,[1],inactive
same,AC50,[2],31 µM (active)
NS(=O)(=O)C(F)(F)C(F)(F)C(F)(F)C(F)(F)C(F)(F)C(F)(F)C(F)(F)C(F)(F)F,outcome,[1],inactive
same,AC50,[2],0.45 µM (active)
ClC(Cl)=C(c1ccc(Cl)cc1)c1ccc(Cl)cc1,outcome,[1],inactive
same,AC50,[2],8.32 µM (active)
Cc1cccc(C)c1N,outcome,[1],inactive
CC1=C2C[C@H]3[C@@H](CC=C4C[C@@H](O)CC[C@@]43C)[C@@H]2CC[C@]12O[C@@H]1C[C@H](C)CN[C@H]1[C@H]2C,AC50,[1],22.5 µM (active)
same,outcome,[3],inactive
same,AC50,[2],0.115 µM (active)
c1cc2ccc3cccc4ccc(c1)c2c34,outcome,[1],inactive
same,AC50,[2],13.5 µM (active)
Nc1ccc(-c2ccc(N)cc2)cc1,outcome,[1],inactive
same,AC50,[2],33 µM (active)
O=S(=O)(O)C(F)(F)C(F)(F)C(F)(F)C(F)(F)C(F)(F)C(F)(F)F,AC50,[1],25.9 µM (active)
same,AC50,[2],123 µM (active)
CO/C=C(/C(=O)OC)c1ccccc1COc1cccc(C(F)(F)F)n1,AC50,[1],13.2 µM (active)
same,AC50,[2],0.168 µM (active)
